Screen size: about 650,000 compounds; about 5,900 (0.91%) were called active. The entries come from a sample that favours actives as a whole. A number with no mark means an inactive call. Rule as the data show it: active = inhibition above about 50%; inactive = the rest.
What follows are compounds tested against Microphthalmia-associated transcription factor (Homo sapiens) (UniProt O75030) (assay: MITF inhibitors, primary screen, biochemical, AlphaScreen, human (AID 1259374;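 also: 0% = vehicle wells with protein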)). Details: AlphaScreen MITF homodimerization, bead proximity signal; at 2.6 µM; active compounds read high.
Chain of Microphthalmia-associated transcription factor (Homo sapiens) (O75030 whole entry, looked up): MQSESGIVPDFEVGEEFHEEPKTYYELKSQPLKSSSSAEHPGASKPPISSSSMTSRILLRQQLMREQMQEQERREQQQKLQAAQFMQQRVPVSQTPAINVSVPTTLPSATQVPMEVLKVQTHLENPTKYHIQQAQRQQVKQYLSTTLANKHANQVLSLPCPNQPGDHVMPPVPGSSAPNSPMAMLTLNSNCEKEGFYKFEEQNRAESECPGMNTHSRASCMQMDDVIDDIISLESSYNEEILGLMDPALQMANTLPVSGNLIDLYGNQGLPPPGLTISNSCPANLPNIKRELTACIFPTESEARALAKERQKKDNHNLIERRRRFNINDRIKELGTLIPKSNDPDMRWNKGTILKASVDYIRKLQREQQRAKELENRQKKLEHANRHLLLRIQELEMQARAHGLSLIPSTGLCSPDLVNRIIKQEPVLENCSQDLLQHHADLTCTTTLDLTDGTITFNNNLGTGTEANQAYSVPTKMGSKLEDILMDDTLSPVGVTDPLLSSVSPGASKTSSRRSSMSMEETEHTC

Compound	inhibition
COc1ccc(/C=C/C(=O)OCCN2CCOCC2)cc1	12.6%
O=[N+]([O-])c1c(Cl)cc(Cl)c2nsnc12	1.42%
CCN1CCN(Cc2c(O)ccc3c2O/C(=C\c2cc(OC)ccc2OC)C3=O)CC1	-14.3%
COc1ccc(OC)c(CN2CCC(C(=O)NCC(C)C)CC2)c1	10.5%
c1ccc(C(Sc2nnc(COc3ccc(C4CCCCC4)cc3)n2-c2ccccc2)c2ccccc2)cc1	15.4%
Cc1cc(S(=O)(=O)NC2CCCC2)ccc1-n1cnnn1	-4.47%
CCOC(=O)c1ccc(-n2c(=S)sc3c2nc(SCC(=O)N2CCCC2)n2c4ccccc4nc32)cc1	-3.4%
c1ccc(-c2nnc3sc(-c4ccc5c(c4)OCCO5)nn23)cc1	-0.82%
N=C1/C(=C\c2ccc([N+](=O)[O-])o2)C(=O)N=C2SC(N3CCOCC3)=NN12	74.2% (active)
C=CCNC(=O)c1sc(=S)n(CC)c1N	60.2% (active)
CCN(CC)S(=O)(=O)c1ccc(OCC(=O)Nc2ccc(C(C)=O)cc2)c([N+](=O)[O-])c1	-5.88%
Cc1csc(-c2cnc3ccc(NCCc4cccnc4)nn23)c1	-21.5%
COc1ccc(COCC(O)CNCC(C)(C)CN(C)C)cc1OC (centres undefined)	69.4% (active)
CN(C)CCN(C)Cc1c(F)cccc1Cl	49.6%
CC1=C(C(=O)OC2CCCC2)C(c2ccc(C)o2)C2=C(CCCC2=O)N1 (centres undefined)	2.33%
O=C(CNCc1ccc(F)cc1)Nc1ccc(N2CCCC2)cc1	53.1% (active)
O=C(NCc1nnc2n1CCN(C1CCSCC1)CC2)c1c(F)cccc1F	17.7%
CC(C)CC(C(=O)O)N1C(=O)c2ccccc2C1=O (centres undefined)	6.74%
COc1ccc(CN2CCCC(C(=O)N3CCCCC3)C2)cc1 (centres undefined)	57.8% (active)
CCOC(=O)CSC1=Nc2ccccc2C2=NC(C(C)C)C(=O)N12 (centres undefined)	1.69%
COc1ccc(C2C(C(C)=O)=C(C)N=C3SCC(=O)N32)c(OC)c1 (centres undefined)	63.8% (active)
CCCCCCC1CCC(C(=O)Oc2ccc(C(=O)OCC)cc2)CC1 (centres undefined)	7.45%
CC(=O)c1cccc(-c2ncc(C)c(N)n2)c1	0.72%
COc1ccc(NC(=O)NN2CCN(C)CC2)c(OC)c1	-3.56%

Compound	inhibition
Cc1ccc(NC(=O)COC(=O)CCC(=O)Nc2sc3c(c2C(N)=O)CCC3)cc1F	84.3% (active)
COc1cc2nc(CN3CCN(c4ccccc4OC)CC3)[nH]c(=O)c2cc1OC	4.45%
Cc1ccc(OCCCNC2CCCC2)c(I)c1	29.7%
CCOc1cccc2c1N[C@@H](c1ccc(C(=O)O)cc1)[C@H]1CC=C[C@@H]21	65.3% (active)
CCCCSc1nnc(CNC(=O)Cc2ccccc2)n1-c1ccc(Cl)c(Cl)c1	15.1%
CCOC(=O)C1C2C=CC3(CN(c4ccc(C)cc4)C(=O)C13)O2 (centres undefined)	0.13%
Cc1cc(-c2cnc(N3CCCCC3)nc2C2CCNCC2)on1	-11%
Cc1ccc(NC(=O)CSCC(=O)Nc2ccccc2F)cc1C	4.24%
CCc1ccccc1OCCCN1CCOCC1	38.5%
Cc1ccc(-c2nc(C#N)c(NCCCn3ccnc3)o2)cc1	-5.46%
CC(Oc1ccc(Br)cc1)C(=O)N/N=C/c1ccccc1O (centres undefined)	-6.74%
O=C(N/N=C/c1cc(Br)ccc1O)c1ccc(=O)[nH]n1	80.2% (active)
COCCN1Cc2cccc(C(=O)Nc3cccc(F)c3)c2C1=O	-5.68%
COc1ccc(CN2CCN(CCCc3ccccc3)C(CCO)C2)cc1O (centres undefined)	7.3%
O=S(=O)(Oc1cccc2cccnc12)N1CCOCC1	-0.47%
COc1ccc(N2CCN(Cc3coc4ccc(Cl)cc4c3=O)CC2)cc1	10.4%
CCOc1ccc(CN2CCCC(C(=O)N(C)Cc3ccccc3)C2)cc1 (centres undefined)	45.6%
Cc1ccc(N2CCN(Cc3cccnc3)CC2)cc1	9.13%
Fc1ccc(CN2CCN(C3CCCC3)CC2)cc1	57.1% (active)
COc1cc(CN2CCN(Cc3ccc(OC)c(OC)c3)CC2)cc(OC)c1	71.4% (active)
CCOC(=O)C1CCCN(c2c(OCC)c(=O)c2=O)C1 (centres undefined)	-5.33%
CC[C@@H]1NC(=O)[C@H]2CN(C(=O)c3cccs3)CCN2C1=O	14.5%
O=C(O)c1ccc(/C=N/Nc2ccc3ccccc3n2)cc1	10.5%
CC(C)(C)n1nnnc1C(c1ccc(Cl)cc1)N1CCSCC1 (centres undefined)	-19.9%

Compound	inhibition
COc1ccc(NC(=O)c2cc(C3CC3)on2)cc1	-14%
COc1ccc(C2CC(=O)C3=C(C2)Nc2ccccc2N(C(=O)c2ccc(Cl)c(Cl)c2)C3c2ccc(C)cc2)cc1 (centres undefined)	-2.68%
NC(=O)c1ccc(N=Cc2cccc(O)c2O)cc1	25.2%
COc1cc(OC)c(OC)cc1CN1CCN(C(=O)c2cccs2)CC1	35.6%
COc1cc(CN2CCN(C(=O)c3cc(OC)c(OC)c(OC)c3)CC2)cc(OC)c1O	-11%
O=C(Nc1ccc2nsnc2c1NC(=O)c1ccc2nsnc2c1)c1ccc2nsnc2c1	1.05%
CCN1CCN(CCCCOc2ccccc2F)CC1	63.7% (active)
CC(C)N(CCNc1nc(N2CCCC2CO)nc2nc[nH]c12)C(C)C (centres undefined)	5.38%
COc1ccccc1NC(=O)c1ccc(N2CC3CC(C2)c2cccc(=O)n2C3)c(NC(=O)c2cccnc2)c1 (centres undefined)	-6.03%
COc1ccccc1N1C(=O)NC(=O)/C(=C/c2cc(OC)c(O)c([N+](=O)[O-])c2)C1=O	-6.01%
C/C(=N\c1ccccn1)c1c(O)c2ccccc2oc1=O	5.79%
CCCn1c(C)cc(-c2csc(NC(=O)Cc3ccsc3)n2)c1C	73.1% (active)
COCCn1c(=S)[nH]c2cc(C(=O)NCCC3=CCCCC3)ccc2c1=O	0.32%
O=c1c2ccccc2nc(-c2ccc(Cl)cc2)n1CCCCOc1ccccc1F	-6.63%
COc1ccc(C(=O)COC(=O)c2c3c(nc4ccccc24)CCCC3)cc1OC	0.37%
O=C(CN1CCN(CC(=O)c2ccco2)CC1)Nc1ccc(Cl)c(Cl)c1	65.2% (active)
CCN(CC)C(=O)C1CCCN(c2cccc(C(=O)NCCOc3ccccc3)c2)C1 (centres undefined)	17.9%
O=C(c1cccs1)N1CCN(S(=O)(=O)c2ccc(Cl)cc2)CC1	-0.92%
CCc1nnc(NC(=O)CSc2nnc(-c3ccccn3)n2-c2ccccc2C)s1	1.39%
CN(CCC(=O)Nc1cccc(F)c1)Cc1ccccc1	-7.29%
COc1ccccc1CN1CC(C)OC(C)C1 (centres undefined)	82.9% (active)
CC(=O)Nc1ccc(Oc2cc(NC(=O)c3cccc(F)c3)cc([N+](=O)[O-])c2)cc1	9%
O=C(c1cccs1)N1CCC(N2CCN(Cc3ccccc3)CC2)CC1	76.7% (active)
N/C(=N\OC(=O)c1cccc(F)c1)c1ccc(Cl)cc1	17.5%

Compound	inhibition
COc1cccc(C2C(C(=O)OC(C)C)=C(C)NC3=C2C(=O)CC(c2ccc(Cl)cc2)C3)c1OC (centres undefined)	-2.22%
Cc1ccc(Cl)c2sc(=NC(=O)CN3C(=O)c4ccccc4C3=O)n(C)c12	14.4%
Cc1noc(C)c1S(=O)(=O)N1CCN(Cc2nc3ccccc3n2C)CC1	8.13%
COC(=O)c1ccc(NC(=O)/C(=C\c2ccco2)NC(=O)c2ccccc2Cl)cc1	-0.56%
CCN(Cc1ccccc1)Cc1ccc([N+](=O)[O-])cc1	60% (active)
Fc1cccc(Cl)c1CSc1nnc2ncccn12	-8.92%
Cc1nc(Nc2ccncc2)cc(-c2ccc(F)cc2)n1	0.1%
COc1cc(CN2CCN(Cc3ccccc3Cl)CC2)cc(OC)c1OC	74.9% (active)
CNc1ccccc1C(=O)OCc1ccc([N+](=O)[O-])cc1Cl	12.5%
COc1ccc2c(c1)CC(C(=O)Nc1ccc(-c3cn[nH]c3)cc1O[C@H]1CCOC1)CO2 (some centres undefined)	16.3%
COC(=O)CSc1nc(C2CC2)nc2ccccc12	72.1% (active)
CN1C(=O)CSC1=Nc1ccc(Cl)c(Cl)c1	-5.98%
COc1ccc(OC)c(CN2CCN(C3CCCCCC3)CC2)c1	49.2%
Nc1c(C(=O)Nc2ccccc2)nnn1Cc1ccc(F)cc1	3.54%
C=CCNC(=O)c1cc2cc(Cl)ccc2oc1=O	12.4%
OCCNCCCOc1ccc(I)cc1	-4.92%
N#C/C(=C/c1ccc(-c2ccc3c(c2)C(=O)NC3=O)o1)C(=O)O	54.7% (active)
C/C(=N\NC(=O)C(O)c1ccccc1)c1ccc2c(c1)CCCC2 (centres undefined)	-5.38%
COc1ccc(Cc2nnc(N/N=C/c3ccccc3O)[nH]c2=O)cc1OC	112% (active)
O=C1N[C@H](Cc2ccc(O)cc2)C(=O)N2CCN(C(=O)c3ccccc3Cl)C[C@H]12	-6.27%
O=C1NC2(CCCCC2)N(C(=O)c2ccc(Cl)cc2)C2=C1CCCC2	9.62%
COc1ccc(C(=O)Oc2ccc3c(c2)C(C)=CC(C)(C)N3C(=O)c2ccc(OC)cc2)cc1	8.97%
